# From PubChem
# An excerpt weighted towards active compounds, which were near 2.3% of everything screened.
# TAG inh: inhibitors of triacylglycerol accumulation; actives 0.66% (n = 230,000); inhibition, % at 12.5 µM; H9c2 cells, Nile Red lipid (TAG) fluorescence; cells loaded with 200 µM oleic acid;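 active means pattern-corrected inhibition of lipid staining of at least 50% with the nuclear-stain viability signal not falling by more than 50%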;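 further: 0% = DMSO wells and 100% = triacsin C control wells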
# MIN6 prolif: inducers of beta-cell replication in MIN6 cells. actives 0.29% (n = 330,000). MIN6 cells proliferation, ATPlite luminescence, 48 h; cells starved in 0.2% serum; 100% = growth in 10% serum. AID 2380. proliferation, % at 10 µM;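 active means compounds whose signal lies at least 3.5 SD above the mean of all wells on their plate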;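 further: 0% = DMSO-treated cells in low-serum medium and 100% = 10% serum control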
# Cardio protect: modulators protecting cardiomyocytes from myocardial damage. H9c2 cardiomyocytes, H2O2 injury protection, ATPLite, 2 h. protection from H2O2 cell death, % at 20 µM. actives 0.63% (n = 360,000);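 active means compounds giving at least 50% protection of heart cells from peroxide-induced death in the single-dose screen, raw or plate-pattern-corrected value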;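 further: 0% = DMSO wells with peroxide and 100% = DMSO wells without peroxide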
# aDG glyco up: alpha-DG glycosylation activation. activation, % at 10 µM. Pro5-aDG cells, alpha-DG glycosylation AlphaScreen (IIH6); 0% Pro5, 100% B10-LARGE cell signal. actives 0.22% (n = 360,000);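 active means activation of at least 8% versus controls, or a plate z-score of at least 8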;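 further: Pro5 are CHO cells carrying HIG-tagged alpha-DG that lacks glycosylation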
# FAS TE block: blocks the thioesterase domain of human fatty acid synthase; recombinant FAS-TE, OMFH fluorogenic substrate, fluorescence endpoint; inhibition, % at 15 µM; actives 0.67% (n = 360,000); AID 602261;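 active means compounds whose normalised, plate-corrected inhibition of enzyme fluorescence in the single-dose primary screen is 50% or more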;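 further: 0% = DMSO with enzyme and 100% = substrate without enzyme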
# m-calpain inh: calpain II (pig) inhibition. purified calpain II, fluorogenic peptide substrate, 30 min. inhibition, % at 16 µM. actives 0.37% (n = 220,000). AID 1236;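 active means inhibition above about 50%, limit read from the data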
# Numbers without * were called inactive; i = inactive; nt = no result given.
SMILES,TAG inh,MIN6 prolif,Cardio protect,aDG glyco up,FAS TE block,m-calpain inh
O=C(NCCN1C(=O)S/C(=C\c2ccc(F)cc2)C1=O)C1CCN(S(=O)(=O)c2cccs2)CC1,nt,0,-24,1,21,2
Cc1ccc2c(C)nc(Nc3nc(CSc4nc5ccccc5[nH]4)cc(=O)[nH]3)nc2c1,nt,-4,69*,0,1,-179
CCOc1ccc(NC(=O)COC(=O)CCC(=O)c2cccs2)cc1,-2,-3,-7,0,5,nt
O=[N+]([O-])c1ccccc1N/N=C/c1c[nH]c2ccccc12,82*,-1,0,-1,31,19
O=C(C1=NN(c2ccccc2)C2C(=O)N(c3cccc(Cl)c3)C(=O)C12)c1ccccc1 (centres undefined),nt,nt,6,0,64*,-84
COCCOC(=O)c1[nH]c2c(c1C)C(=O)CC(c1cccs1)C2 (centres undefined),44,nt,0,0,0,0
Cc1nnc(C)n1/N=C/c1cc(Br)ccc1O,8,-4,66*,0,-7,-388
Cc1cc(C)cc(OCC(=O)Nc2cccc(-c3nc4ncccc4o3)c2)c1,12,-2,102*,0,22,-1
Cc1onc(-c2ccccc2)c1C(=O)OCC(=O)c1ccc(F)cc1,-7,nt,1,0,21,nt
COc1cc(-c2cc(O)c(-c3ccc4ccccc4n3)c(=O)[nH]2)cc(OC)c1OC,9,nt,62*,0,-44,nt
CCOc1ccc(S(=O)(=O)NCc2cccnc2)cc1NC(=O)c1ccccc1,8,nt,7,0,1,nt
COC(=O)c1ccc2c(=O)[nH]c(COC(=O)c3c(-c4ccccc4Cl)noc3C)nc2c1,10,-1,7,0,5,nt
CCOc1ccc(C(C(=O)NC(C)(C)C)N(CCOC)C(=O)CCC(=O)Nc2nccs2)cc1 (centres undefined),nt,-1,3,0,0,nt
COC(=O)c1cccc(NC(=S)NCc2ccc(Cl)cc2)c1,nt,-3,-15,0,18,11
O=C(Nc1nc(-c2ccccc2)cs1)c1cccc([N+](=O)[O-])c1,nt,-5,-6,0,57*,-18
CCCSc1nc(SCC(=O)NCc2ccccc2)c2c3c(sc2n1)COC(C)(C)C3,56*,-2,-2,0,-5,-5
CCOC(=O)c1[nH]c2ccc(OCC)cc2c1NC(=O)CN1CCC2(CC1)OCCO2,nt,1,11,0,0,i
O=S(=O)(NCC1CCCO1)c1ccc(-c2ccc(S(=O)(=O)NCC3CCCO3)cc2)cc1 (centres undefined),-38,-6,-24,7.4*,4,21
O=C(COC(=O)C(O)c1ccccc1)NC12CC3CC(CC(C3)C1)C2 (centres undefined),2,-2,18,1,-4,-10
Cc1ncc(CO)c(/C=N/NC(=O)c2cc(Br)ccc2O)c1O,-11,0,50*,-1,14,-45
Nc1cc(Br)cc2c1[nH]c(=O)c1ccccc12,-8,nt,46,0,-4,nt
O=C(CCCSc1ccc(Cl)cc1)Nc1cc(S(=O)(=O)N2CCOCC2)ccc1O,-1,-8,-9,0,3,nt
O=C(Nc1ccc2ccccc2c1)C(=O)C1C(=O)Nc2ccccc21 (centres undefined),nt,-3,nt,nt,nt,51*
O=C(O)CSc1cc(NS(=O)(=O)c2cccc([N+](=O)[O-])c2)c2ccccc2c1O,18,nt,-16,2.6*,28,40
COc1ccc(NC(=O)Nc2nnc(-c3ccncc3)s2)cc1,-3,-3,-8,0,-1,7
CCn1c2ccccc2c2cc(N)ccc21,nt,-5,-7,0,-8,-232
COc1ccc(-c2csc(NC(=O)Cc3ccccc3)n2)cc1OC,nt,2,4,0,30,nt
Cn1c(N)c(C(=O)COC(=O)CCc2nc3ccccc3s2)c(=O)n(C)c1=O,-6,1,0,1,0,-9
Cc1[nH]c2ccccc2c1/C=N/Nc1nc2ccccc2[nH]1,64*,-4,-18,0,-11,18
CN(C)/C=C/C1=CC(=O)CC(C)(C)C1,nt,-2,2,0,-6,-19
